This is part of a sample that, as a whole, favours compounds with a hit. Of some 83,000 tested, about 20% had one in any assay.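 The test compound was applied at a single concentration to cells in 96-well plates for 48 hours, and percent growth was recorded.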 Unmarked numbers belong to inactive results. The source made the active and inactive calls. The calls were made as follows: active = growth percent below 10; inactive = the rest.
Experiments:
Experiment in all cases: NCI-60 one-dose screen, 48 h (100 = growth as untreated, 0 = no growth, -100 = all killed)
Details in all cases: 10 µM
SN12C renal = system: SN12C renal
UO-31 renal = system: UO-31 renal
TK-10 renal = system: TK-10 renal
ACHN renal = system: ACHN renal
CAKI-1 renal = system: CAKI-1 renal
A498 renal = system: A498 renal
CCRF-CEM leukemia = system: CCRF-CEM leukemia
MOLT-4 leukemia = system: MOLT-4 leukemia
SR leukemia = system: SR leukemia

Row | SMILES | growth (SN12C renal) | growth (UO-31 renal) | growth (TK-10 renal) | growth (ACHN renal) | growth (CAKI-1 renal) | growth (A498 renal) | growth (CCRF-CEM leukemia) | growth (MOLT-4 leukemia) | growth (SR leukemia)
1 | COc1ccc(-c2ccc(-c3ccc(C(=N)N)cn3)o2)cc1 | 74.9% | 30.7% | 117% | 80.6% | 75.1% | 59.4% | 74.3% | 52.7% | 10.3%
2 | COc1ccccc1CNCCCN1C(=O)c2ccc3c4c(ccc(c24)C1=O)C(=O)N(CCCN)C3=O | -89% (active) | -20.8% (active) | -3.35% (active) | 2.62% (active) | 31.3% | -0.046% (active) | -10.4% (active) |  | 5.24% (active)
3 | c1ccc(CSc2nnc3c4c5c(sc4nc(-c4cccnc4)n23)CCCCCC5)cc1 | 56.5% | 94.8% | 72.2% | 73.7% | 71.6% | 58.5% | 25.2% |  | 46.5%
4 | CC(C)(C)c1cc(Br)cc(C(C)(C)C)c1O | 96.5% | 86.6% | 113% | 106% | 89.5% | 120% |  | 96% | 92.3%
5 | C#Cc1ccc(-n2c(/C=C/c3cc(OC)cc(OC)c3)nc3ncccc3c2=O)cc1 | 81.8% | 87.6% | 81.6% | 67.1% | 95.8% | 91.9% |  | 58.3% | 44.8%
6 | COc1ccc(-c2nn(-c3cccc(NC(=O)Nc4ccccc4)c3)cc2-c2ccncc2)cc1Cl | 31.4% | -39.9% (active) | 28.1% | 34.8% | -7.47% (active) | 32.2% | 11.9% | -2.67% (active) | -6.06% (active)
7 | Cc1cc(Nc2ccc(Cl)cc2)nc(NCCCNc2ccnc3cc(Cl)ccc23)n1 | -75.9% (active) | -40.1% (active) | -74.7% (active) | -81.1% (active) | -36.3% (active) | 12.7% |  | -47.7% (active) | 
8 | Cc1cc(=O)n2nnc3c4ccccc4ccc3n12 | 37.2% | 46.8% | 74.1% | 78.1% | 67.8% | 108% | 23.4% |  | 9.54% (active)
9 | CCOC(=O)N1C=CC2C=CC1C1C=CC=CC2N1C(=O)OCC (stereo not given) | 99.3% | 83.4% | 111% | 101% | 84.5% | 89.7% |  | 95.5% | 
10 | COc1cc(/C=C/C(=O)c2ccc(Cl)cc2)ccc1OS(=O)(=O)c1ccc(C)cc1 | 86.6% | 74.2% | 116% | 94.3% | 82.5% | 86.3% | 12.9% | -2.36% (active) | -13.8% (active)
11 | O=C(CCCCC(=O)Nc1ccc2c(c1)/C(=C/c1ccc[nH]1)C(=O)N2)NO | 93.1% | 83.6% |  | 101% | 97.8% | 50.8% | 32.4% | 60.8% | 45.4%
12 | O=C(Nc1ccc(CO)cc1)c1ccccc1Nc1ccnc(C(F)(F)F)c1 | 95.6% | 81.5% |  | 103% | 95.8% | 95.7% | 89.7% | 98.4% | 82.9%
13 | CSc1nc(=O)n(Cc2ccc(F)cc2)c(=O)n1Cc1ccc(C)cc1 | 96.3% | 80.1% |  | 101% | 84.9% | 106% | 98.5% | 92.4% | 84.4%
14 | CC1=C(N2CCOCC2)C(N2CCOCC2)=C(C)C(=O)C1=O | 110% | 83.6% |  | 101% | 101% | 88.6% | 102% | 92.7% | 97.4%
15 | CC(=O)N(C)c1ccc(Nc2ccc(Nc3ccc(N(C)C(C)=O)cc3)c3c2C(=O)c2ccccc2C3=O)cc1 | 71.4% | 25.9% | 79% | 64.3% | 30.2% | 110% |  | 56.8% | 72.6%
16 | O=[N+]([O-])c1ccc(N/N=C/c2cccc3ccccc23)nc1 | 103% | 86.9% | 100% | 91.8% |  | 106% | 14.9% | 57.3% | 79.4%
17 | O=C1NC(=O)N(Cc2ccccc2)CC1Br (stereo not given) | 56.3% | 77.6% | 86.3% | 70.5% |  | 129% | 13% | 57.7% | 19.7%
18 | COc1cc(-c2cc(/C=C/C(=O)c3ccc4c(c3)OCO4)[nH]n2)cc(OC)c1OC | 63.9% | 38.7% |  | 84.6% | 59.7% | 73.7% | 0.141% (active) | 52.7% | -15.1% (active)
19 | CCOC(=O)N1C/C(=C/c2ccc(F)cc2)C(=O)/C(=C/c2ccc(F)cc2)C1 | -43.8% (active) | -55.6% (active) | 2.65% (active) | -28% (active) | -16% (active) |  | -1.18% (active) | 2.2% (active) | -19.9% (active)
20 | O=C(CCCCC[P+](c1ccccc1)(c1ccccc1)c1ccccc1)NC(COC(=O)C(Cl)Cl)(COC(=O)C(Cl)Cl)COC(=O)C(Cl)Cl | 96.8% | 94% | 87.4% | 113% | 107% | 89.7% |  | 97.6% | 88.8%
21 | COc1ccc(-c2cc(/C=C3\C(=O)Nc4ccc(Cl)cc43)[nH]n2)cc1OC | 87.1% | 71.1% |  | 79.4% | 81.3% | 76% | 72.2% | 57.5% | 55.2%
22 | COc1ccc2c(c1OC)O/C(=C\c1ncc([N+](=O)[O-])n1C)C2=O | 11.8% | -42.8% (active) | 14.7% | -2.65% (active) | -27.5% (active) | 68.8% |  | 1.01% (active) | 6.02% (active)
23 | COc1ccc(Cn2c(C(N)=O)cc3c2-c2nc(N)ncc2CCC3)cc1 | 106% | 82.6% |  | 97.1% | 105% | 76.2% | 95.8% | 108% | 108%
24 | N#Cc1ncc(-c2ccc(C(F)(F)F)cc2)c(NCc2cc(C(F)(F)F)cc(C(F)(F)F)c2)n1 | 21.8% | 26.1% | 47.4% | 0.868% (active) | 17.9% | 15.3% |  | 21.9% | 12.1%
25 | CN(CCc1ccccn1)c1ccccc1 | 104% | 97.9% | 104% | 102% |  | 109% |  | 59.9% | 87.5%
26 | CSc1nc(=O)n(Cc2ccc(Cl)cc2)c(=O)[nH]1 | 107% | 112% |  | 103% | 112% | 103% | 100% | 105% | 95.5%
27 | C=C1c2c(C)nn(-c3ccc(OC)cc3)c2N(C)C23C[C@@H]1C1(C)c4c(C)nn(-c5ccc(OC)cc5)c4N(C)C(C)(C[C@H]12)C3 (stereo not given in full) | 23.8% | 16.2% |  | 33.8% | 2.18% (active) | 40.2% | 21.7% | 14.9% | 3.27% (active)
28 | CCCC(F)C(=O)O (stereo not given) | 100% | 77.7% |  | 106% | 86.2% | 98.5% | 94.5% | 93% | 91.2%
29 | O=C1/C(=C\c2ccc(Cl)cc2)CN(C(=S)Nc2ccccc2)C/C1=C\c1ccc(Cl)cc1 | -52% (active) | -95% (active) | -60.5% (active) | -86.8% (active) | -17.6% (active) |  | -2.03% (active) | 5.1% (active) | -15.1% (active)
30 | S=C1SCC(c2ccccc2)S1 (stereo not given) | 101% | 104% |  | 101% | 97.1% | 102% | 101% | 107% | 103%

Source: PubChem BioAssay (NCI)
